Most compounds without a hit are left out; they make up all but 6.3% or so of the library.
Spn DPM-DC inh: inhibitors of Streptococcus pneumoniae diphosphomevalonate decarboxylase; purified DPM-DC, PK/LDH coupled NADH fluorescence; calls only at 10 µM; 65,000 compounds, 0.49% hits;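 active = the 320 compounds with the highest percent inhibition in the single-dose primary screen, excluding strongly autofluorescent ones, cut at about 32% in these data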;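 also: kinetic rate of NADH fluorescence loss reporting ADP formed by the decarboxylase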
NADH coupling: inhibitors of enzymes used to reach an NAD/NADH endpoint. coupled PK/LDH NADH assays, four targets. IC50, µM (series often up to 10 µM). 65,000 compounds, 0.02% hits;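 active = single-dose screening hits from any of four coupled enzyme assays that gave an IC50 when retested across doses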;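 also: the DPM-DC format reads NADH fluorescence rather than 340 nm absorbance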
PMK inhibit: S. pneumoniae PMK inhibition; inhibition, % at 10 µM; purified PMK, PK/LDH-coupled NADH absorbance 340 nm; AID 539; 65,000 compounds, 0.49% hits;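 active = top-ranked compounds by inhibition in the single 10 µM screen, taking a fixed number of the strongest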
MK inhibit: blocks S. pneumoniae mevalonate kinase; purified MK, PK/LDH-coupled NADH absorbance 340 nm; inhibition, % at 10 µM; 65,000 compounds, 0.48% hits;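 active = ranked among the strongest by inhibition in the single 10 µM screen, a fixed top-ranked set picked for dose follow-up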
Fluor 339 460: intrinsic fluorescence of library compounds, ex339/em460 – biochemical, MLSMR library, data from DPM-DC assay, artefact control, profiling panel. compound autofluorescence, ex339/em460 nm, NADH buffer; hits give high values; 1 = no-compound wells, NADH background. fluorescence fold increase at 10 µM. 65,000 compounds, 5.5% hits;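 active = at 10 µM, mean starting fluorescence two-fold or more over control wells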;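 also: signal is the first read of a kinetic run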
A340 absorber: compounds absorbing at 340 nm; 65,000 tested, under 10 active; fold change at 10 µM; compound absorbance at 340 nm, fold over control;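 active = at 10 µM dose, initial 340 nm absorbance at least 2 fold that of control wells; inactive = change under 2 fold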;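 also: initial absorbance extrapolated from kinetic A340 decline of NADH oxidation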
Large screens that a line does not name were inactive.

COc1ccccc1Oc1c(C)oc2c(CN3CCN(CCO)CC3)c(O)ccc2c1=O	Fluor 339 460 4 (not shown: Spn DPM-DC inh)
CCCCCCOC(=O)C(C#N)c1nc2ccccc2nc1N1CCN(C)CC1 (stereo not given)	Fluor 339 460 3.9 (not shown: Spn DPM-DC inh)
O=S(=O)(Cc1ccccc1Cl)N1CCCCC1	none
O=C(Nc1nnc(-c2ccncc2)s1)C1CCCO1 (stereo not given)	Fluor 339 460 3.7 (not shown: Spn DPM-DC inh)
NC(=O)C1CCN(C(c2ccccc2Cl)c2nnnn2Cc2ccc3c(c2)OCO3)CC1 (stereo not given)	none
O=C(CCCC(=O)N(CC(=O)NC1CCCCC1)Cc1ccc2c(c1)OCO2)Nc1ccccn1	none
COc1ccc2cc(C(=O)NCc3ccco3)c(=O)oc2c1	Fluor 339 460 3.28 (not shown: Spn DPM-DC inh)
COC(=O)c1ccccc1NC(=O)CN1CCC(NC(=O)c2ccccc2C)CC1	none
Cc1cc(=O)[nH]c(/N=C(\N)Nc2cccc3ccccc23)n1	Spn DPM-DC inh active
COc1ccc(N2CCN(c3ccc(NC(=O)C4CCCCC4)cc3C#N)CC2)cc1	Fluor 339 460 2.2
Cc1ccc(C2CC(=O)NC3=C2C(=O)CCC3)cc1Br (stereo not given)	none
CCC1Oc2ccccc2N(CC(=O)NCCCN2CCN(Cc3ccccc3)CC2)C1=O (stereo not given)	none
O=C(COc1ccccc1)Nn1cnc2ccccc21	none
O=C(CSc1nnc(-c2ccccc2)o1)Nc1ccccc1F	none
CC(C)c1nc(N2CCCC2)c(C#N)c2c1CCCC2	Fluor 339 460 2.1 (not shown: Spn DPM-DC inh)
CCc1ccc(C2CC(c3ccccc3)n3ncnc3N2)cc1 (stereo not given)	none
COC(=O)C1=C(C)NC(C)=C(C(=O)OC)C1c1ccccc1OCc1c(C)no[n+]1[O-]	none
c1cc(-c2nnc(-c3ccncc3)o2)ccn1	none
c1ccc(Cn2c(SCc3cn4cccnc4n3)nnc2-c2ccco2)cc1	Fluor 339 460 2.2
CSc1ccccc1NC(=O)c1cc(-c2cccs2)on1	Fluor 339 460 2.3
CCCCc1nc(N2CCOCC2)c(C#N)c2c1CCCC2	none
Cn1nc(CC(=O)Nc2ncc(Br)s2)c2ccccc2c1=O	PMK inhibit 25
CCOC(=O)N1CC=C2C(C#N)=C(N)C(C#N)(C#N)[C@H](c3ccsc3)[C@H]2C1	none
N#C/C(=C1/CCCCCN1)c1nc2ccccc2s1	none
COc1cc(CN2CCC(C(=O)N3CCN(c4ccccc4F)CC3)CC2)ccc1O	none
COc1ccc(N2CCN(C(=O)c3ccc(CNc4c(N5CCOCC5)c(=O)c4=O)cc3)CC2)cc1	none
CCOC(=O)c1cc2c(=O)n3ccccc3nc2n(CCCOC)c1=NC(=O)C(C)(C)C	Fluor 339 460 2.4 (not shown: Spn DPM-DC inh)
COc1ccccc1C(c1nnnn1C(C)(C)C)N1CCN(Cc2ccncc2)CC1 (stereo not given)	PMK inhibit 27
CCOC(=O)N1CCN(c2ncnc3c2[nH]c2ccc(OC)cc23)CC1	Fluor 339 460 2.5 (not shown: Spn DPM-DC inh)
CCOC(=O)N1CCN(C(=O)c2cc3c(=O)[nH]c4ccccc4c3s2)CC1	Fluor 339 460 3.74 (not shown: Spn DPM-DC inh)
CCOC(=O)c1c(CC(C)C)csc1NC=O	Spn DPM-DC inh active
CCc1cc2c(=O)c(-c3nc4ccccc4n3C)coc2c(CN2CCOCC2)c1O	none
CC(C)(C)OC(=O)NCCC(=O)Oc1ccc2ccc(=O)oc2c1	Fluor 339 460 2.3 (not shown: Spn DPM-DC inh)
CCOC(=O)c1cc2c(=O)n3ccccc3nc2n(CC2CCCO2)c1=NC(C)=O (stereo not given)	Fluor 339 460 2
Cc1ccc2nc(-c3ccc(SCC(=O)O)nc3)[nH]c2c1	Spn DPM-DC inh active, Fluor 339 460 3.8
CCCNC(=O)c1ccc(CNc2c(N3CCC(C(=O)OCC)CC3)c(=O)c2=O)cc1	none
CCC(Oc1ccccc1)C(=O)N1CC(C)CC(C)C1 (stereo not given)	none
CCC(C)(C)n1nnnc1C(c1cccnc1)N1CCCc2ccccc21 (stereo not given)	PMK inhibit 28
COc1ccccc1N1CCN(c2cc(N3CCCC3)nc(C)n2)CC1	none
Cn1c2ccccc2c(=O)n2c(=O)c3ccccc3cc12	Fluor 339 460 2.4
Cc1nc2ccccc2cc1C(=O)NCc1ccco1	none
O=C(O)CCSc1nc2ccccc2s1	none
Cc1cc(C)nc(SCc2nnc(SCc3ccccc3Cl)o2)n1	none
Cc1cc(C)n2c(Br)c(CSc3nc4ccccc4o3)nc2n1	Fluor 339 460 2.6
CC(C)C(=O)N1CCN(c2nc(-c3ccccc3)c3c(c2C#N)CCCC3)CC1	Fluor 339 460 2.2 (not shown: Spn DPM-DC inh)
Cc1cc(C)c2c(n1)nn1c(NCCCN3CCOCC3)cc(C)nc21	Fluor 339 460 3 (not shown: Spn DPM-DC inh)
O=C(Nc1ccc2oc(-c3ccncc3)nc2c1)c1ccccc1F	Fluor 339 460 3.7 (not shown: Spn DPM-DC inh)
CCn1cc(C(=O)O)c(=O)c2cc(F)c(N3CCN(C(=O)Nc4ccccc4)CC3)cc21	none
COc1ccc(-c2cc3nc(-c4ccccc4)cc(N4CCC5(CC4)OCCO5)n3n2)cc1	Fluor 339 460 4.8 (not shown: Spn DPM-DC inh)
CCOC(=O)c1[nH]c2ccc(F)cc2c1NC(=O)CN1CCc2cc(OC)c(OC)cc2C1	none
O=C1CCc2cc(S(=O)(=O)N3CCCC3C(=O)N3CCN(c4ccccc4)CC3)ccc2N1 (stereo not given)	none
COc1ccc2[nH]c(=O)c(CN(CC3CCCO3)C(=O)Nc3ccccc3OC)cc2c1 (stereo not given)	Fluor 339 460 2.5
CC(=O)c1cc2c(cc1NC(=O)CSc1nnc(C)s1)OCO2	Fluor 339 460 2
CCOc1ccc(N(Cc2cc3cc(OC)ccc3[nH]c2=O)C(=O)C2CCCO2)cc1 (stereo not given)	Fluor 339 460 3
COCCn1c(=NC(=O)CSCC(=O)NC2CCCCC2)sc2cc(OC)ccc21	Fluor 339 460 2.04
CCc1ccc(N(CC(=O)NC)S(C)(=O)=O)cc1	none
CCCc1nc(SCC(=O)c2ccc(OC)cc2)c2c(=O)n(C)c(=O)n(C)c2n1	none
Cc1nccc2[nH]c(=O)c(C(=O)NC3CCN(Cc4ccccc4)CC3)cc12	none
Cc1cc(C(=O)OCCO)c(C#N)c(N)n1	Fluor 339 460 2.93 (not shown: Spn DPM-DC inh)
Cc1cccc2cc(CN(Cc3ccco3)S(=O)(=O)c3ccc4c(c3)OCCO4)c(=O)[nH]c12	Spn DPM-DC inh active
CCc1nc(SCc2cccnc2)[nH]c(=O)c1C	none
CCOc1ccc(C2CC(=O)NC(SCC(=O)OC)=C2C#N)cc1 (stereo not given)	none
COCCCn1cnc2c(c1=O)c1nc3ccccc3nc1n2-c1ccccc1	Fluor 339 460 3.1
CCN(CC)CCCN(Cc1cc2cc(OC)ccc2[nH]c1=O)C(=O)Nc1ccccc1	none
Cc1oc2c(C)c3oc(=O)c4c(c3cc2c1C)CCC4	none
CC(=O)Nc1nc2ccc(-c3nc4ccccc4o3)cc2s1	Fluor 339 460 2.2 (not shown: Spn DPM-DC inh)
N=c1c(C(=O)NCc2ccco2)cc2c(=O)n3ccccc3nc2n1CCc1ccccc1	Fluor 339 460 2.2 (not shown: Spn DPM-DC inh)
Cc1ccc(C2C3=C(CCCC3=O)Nc3nc(SCC(=O)NCc4ccco4)[nH]c(=O)c32)cc1 (stereo not given)	Fluor 339 460 3.56
Cc1cc2oc3c(c(=O)c2cc1C)C(c1ccc(C(C)C)cc1)N(CCCN1CCOCC1)C3=O (stereo not given)	none
CC1CCN(Cc2ccc(NC(=O)CC3Oc4ccccc4NC3=O)cc2)CC1 (stereo not given)	none
CC(C)(C)NC(=O)c1ccc2nccnc2c1	none

High-throughput results: PubChem, SRMLSC
